Assay [1] can be described thus: HepG2 liver cancer cell viability effects, profiling panel, resazurin fluorescence, 24 h, PK04 Diversity Set (AID 1172). Note: test concentration not given here. The conditions noted are these: higher = more signal.
Assay [2] in a line: basal S. cerevisiae growth modulation, no modifier, primary screen, OD600, strain BY4716, 24 h, basal condition (AID 1173). The conditions noted are these: OD600, 24 h, higher = more signal, called active from +8 up or from −8 down.
The nature of assay [3]: MM1S myeloma cell viability, profiling panel, resazurin fluorescence, basal, 24 h, PK04 Diversity Set (AID 1174).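 Note: MM1S multiple myeloma cell line; test concentration not given here.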 The conditions noted are these: higher = more signal, called active from +8 up or from −8 down. On the technique in general: The colour change of resazurin is a common sign of viable cells or microbes.
Assay [4] has as its target Dihydroorotate dehydrogenase (quinone), mitochondrial (Plasmodium falciparum (isolate 3D7)) (UniProt Q08210). Description: PfDHODH enzyme inhibitors, primary screen, biochemical, C-terminal His tag, absorbance 600 nm (AID 1175).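 Note: recombinant parasite enzyme with a five histidine tag at its C terminus; test concentration not given here.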 The conditions noted are these: DCIP absorbance 600 nm, higher = more signal, called active from +8 up or from −8 down.
Assay [5] can be described thus: P. aeruginosa biofilm formation inhibitors, primary screen, strain PAO1, LB-PBS medium, absorbance 600 nm (AID 1176). Note: test concentration not given here. The settings on record: P. aeruginosa PAO1 growth/biofilm, A600, 12 h; higher = more signal.
Assay [6] can be described thus: S. cerevisiae RM11-1a growth modifiers, primary screen, strain RM11-1a, OD600, basal, 24 h (AID 1177).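 Note: cultures grown under basal conditions with no added stressor; test concentration not given here.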 The conditions noted are these: OD600, 24 h, higher = more signal, called active from +8 up or from −8 down.
Assay [7] can be described thus: E. coli acrAB mutant growth effects, primary screen, E. coli filamentation inducers, strain DRC39, OD650, 24 h (AID 1178).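 Note: growth measured as culture turbidity by optical density at 650 nm; test concentration not given here.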 The conditions noted are these: higher = more signal, called active from +8 up or from −8 down.
A short description of assay [8]: E. coli acrAB mutant growth effects, primary screen, E. coli filamentation inducers, strain DRC39, OD650, 48 h (AID 1179).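 Note: screen aims at cell division blockers that make cells filament.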 The settings on record: E. coli DRC39 delta-acrAB growth, higher = more signal, called active from +8 up or from −8 down.
A short description of assay [9]: RPMI8226 myeloma cell viability, profiling panel, resazurin fluorescence, basal, 24 h, PK04 Diversity Set (AID 1180).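 Note: RPMI8826 multiple myeloma cell line at 5000 cells per well; test concentration not given here.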 The conditions noted are these: higher = more signal.
In assay [10] the target is E3 ubiquitin-protein ligase XIAP (Homo sapiens) (UniProt P98170). Description: XIAP binders, primary screen, biophysical, small-molecule microarray, fluorescence 635 nm (AID 1181).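 Note: score merges 667 nm emission and signal to noise over triplicate slides.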 The settings on record: small-molecule microarray binding, higher = more signal.

Molecules are shown by their SMILES. Calls of active or inactive are those of the source. Unless noted, the rule behind the calls is not given here.

E3 ubiquitin-protein ligase XIAP (Homo sapiens), sequence (P98170 whole entry, looked up): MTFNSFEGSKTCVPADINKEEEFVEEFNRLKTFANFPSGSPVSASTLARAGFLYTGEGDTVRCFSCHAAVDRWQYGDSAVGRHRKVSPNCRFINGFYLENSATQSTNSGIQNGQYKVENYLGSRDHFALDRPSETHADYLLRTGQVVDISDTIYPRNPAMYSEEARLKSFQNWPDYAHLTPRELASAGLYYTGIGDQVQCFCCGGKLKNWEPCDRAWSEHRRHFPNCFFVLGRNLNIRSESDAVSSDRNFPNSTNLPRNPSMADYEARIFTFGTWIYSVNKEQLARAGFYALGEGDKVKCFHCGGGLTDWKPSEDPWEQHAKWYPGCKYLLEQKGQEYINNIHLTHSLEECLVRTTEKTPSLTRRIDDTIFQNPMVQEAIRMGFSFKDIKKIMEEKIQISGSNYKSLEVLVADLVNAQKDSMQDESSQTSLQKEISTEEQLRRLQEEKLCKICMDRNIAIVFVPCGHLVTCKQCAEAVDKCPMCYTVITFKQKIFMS
Dihydroorotate dehydrogenase (quinone), mitochondrial (Plasmodium falciparum (isolate 3D7)), sequence (Q08210 whole entry, looked up): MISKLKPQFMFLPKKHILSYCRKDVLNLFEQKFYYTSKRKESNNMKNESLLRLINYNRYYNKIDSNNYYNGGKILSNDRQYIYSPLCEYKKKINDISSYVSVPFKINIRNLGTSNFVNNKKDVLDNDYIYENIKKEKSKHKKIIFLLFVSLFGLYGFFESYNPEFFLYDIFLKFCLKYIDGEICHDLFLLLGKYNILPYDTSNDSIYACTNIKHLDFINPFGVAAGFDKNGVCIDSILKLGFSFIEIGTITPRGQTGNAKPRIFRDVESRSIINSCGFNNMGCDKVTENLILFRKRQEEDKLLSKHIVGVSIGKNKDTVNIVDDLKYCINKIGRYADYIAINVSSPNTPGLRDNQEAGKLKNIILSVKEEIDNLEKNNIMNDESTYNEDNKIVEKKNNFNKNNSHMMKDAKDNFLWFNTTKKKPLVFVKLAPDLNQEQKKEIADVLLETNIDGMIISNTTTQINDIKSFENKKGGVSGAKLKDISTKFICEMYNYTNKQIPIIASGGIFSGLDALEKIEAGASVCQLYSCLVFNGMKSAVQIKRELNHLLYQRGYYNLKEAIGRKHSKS

In the case of `C=CCOC(=O)[C@H]1[C@@H]2C(=O)O[C@@H](c3ccccc3)[C@@H](c3ccccc3)N2[C@@H](c2ccc(OCCOC(=O)[C@@H]3C[C@@H]4C(=O)N[C@@H](CCCCN(C)C)C(=O)N4[C@@H]3c3ccc(O)cc3)cc2)[C@]12C(=O)Nc1ccccc12`, the z-score was -2.65 in assay [1]; -1.48 (inactive) in assay [2]; 0.0862 (inactive) in assay [3]; 1.07 (inactive) in [5]; 0.0694 (inactive) in assay [6]; -1.05 (inactive) in assay [7]. Also, the values for the z-score in assay [8] and in assay [9] were -0.628 (inactive) and 0.313, respectively. In addition, the composite z-score was -1.52 (inactive) in assay [4] and -0.0172 in assay [10].
As for `COCCCNC(=O)[C@@]1(Cc2ccccc2N=[N+]=[N-])N=C(c2ccc(OCCCO)cc2)O[C@H]1c1ccccc1`, the z-score in [1] was -0.0132; in [2], -0.632 (inactive); in assay [3], -0.681 (inactive); in assay [5], 0.441 (inactive); in assay [6], -0.115 (inactive); in assay [7] it was 0.987 (inactive). Also, the z-score in [8] was -0.325 (inactive); in assay [9], -0.647. Further, the composite z-score in assay [4] was 0.328 (inactive); in assay [10], 0.234.
For the compound `CCOC(=O)C1=CC[C@@H](c2ccc(OCc3ccccc3)c(OC)c2)N(S(=O)(=O)c2ccc(C)cc2)[C@H]1c1ccc(SC)cc1`, the z-score in assay [1] was 0.579; in [2] it was 0.49 (inactive); in assay [3], -0.107 (inactive); in [5], 1.64 (inactive); in assay [6] it was -0.759 (inactive); in [7], -0.286 (inactive). The values for the z-score in assay [8] and in [9] were -0.361 (inactive) and -0.455, respectively. Besides, the composite z-score in assay [4] was -0.322 (inactive); in [10] it was 0.307.
Regarding `CCOC(=O)C1=CC[C@@H](c2ccccc2C(F)(F)F)N(S(=O)(=O)c2ccc(C)cc2)[C@H]1c1ccc(C#N)cc1`, the z-score is -0.0666 in assay [1]; 1.02 (inactive) in assay [2]; -1.39 (inactive) in assay [3]; 1.01 (inactive) in [5]; -0.171 (inactive) in [6]; -0.534 (inactive) in assay [7]. The results for the z-score in [8] and in assay [9] were 0.312 (inactive) and -0.823, respectively. Further, the composite z-score in [4] is -0.0408 (inactive); in assay [10] it was -0.0172.
For `COc1ccc(CCN2C(=O)[C@@]3(Cc4ccccc42)c2ccccc2C(=O)N(Cc2ccccc2OC)[C@H]3c2ccc(CO)cc2)cc1`, the z-score in [1] was -0.736; in assay [2] it was -0.158 (inactive); in assay [3] it was 0.289 (inactive); in [5], -0.0065 (inactive); in assay [6], -1.16 (inactive); in assay [7] it was 0.981 (inactive). Further, the z-score in assay [8] is 0.339 (inactive); in [9], 1.01. Further, the values for the composite z-score in assay [4] and in [10] were -4.65 (inactive) and -0.194, respectively.
For `C=CCNC(=O)[C@H]1[C@@H]2C(=O)O[C@@H](c3ccccc3)[C@@H](c3ccccc3)N2[C@@H](c2ccc(O)cc2)[C@]12C(=O)Nc1ccc(C#CC3(O)CCCCCC3)cc12`, the z-score in assay [1] was 0.435; in assay [2] it was -0.989 (inactive); in [3], -0.514 (inactive); in [5] it was 1.45 (inactive); in assay [6], -0.596 (inactive); in assay [7] it was 0.186 (inactive). Further, the z-score was -0.11 (inactive) in assay [8] and -0.458 in assay [9]. Besides, the composite z-score in assay [4] is 0.19 (inactive); in assay [10], -0.0622.
As for `COc1cc(OC)c(C(O)C2C=CC3C(=O)N(c4ccccc4)C(=O)C3N2Nc2ccccc2)cc1Br` (stereo not given), the z-score in assay [1] was 0.222; in assay [2], -11 (active); in [3] it was -1.14 (inactive); in [5], 0.475 (inactive); in [6], 0.378 (inactive); in [7] it was -1.05 (inactive). The z-score was -0.163 (inactive) in [8] and -1.52 in [9]. Also, the results for the composite z-score in assay [4] and in [10] were 0.593 (inactive) and 0.0967, respectively.
`COC(=O)[C@@]1(Cc2ccc(OC)cc2)[C@H]2c3cc(C(=O)N4CCCC4)n(Cc4cccc5ccccc45)c3C[C@H]2CN1C(=O)c1ccccc1`: the z-score in assay [1] is -0.18; in assay [2], 1.07 (inactive); in assay [3], -0.619 (inactive); in [5] it was -0.362 (inactive); in [6], 1.08 (inactive); in [7], 0.24 (inactive). The z-score in [8] is 0.277 (inactive); in assay [9], 0.0686. For the same compound, the composite z-score in assay [4] is 0.237 (inactive); in assay [10] it was 0.5.
On to `C=CC[C@]1(C(=O)O)COC(c2ccc(OCCCO)cc2)=N1`, for which the z-score was 0.264 in [1]; 0.32 (inactive) in assay [2]; 0.546 (inactive) in assay [3]; 0.37 (inactive) in assay [5]; -0.643 (inactive) in assay [6]; -0.353 (inactive) in [7]. The z-score was -0.201 (inactive) in [8] and -0.1 in [9]. Besides, the figures for the composite z-score in [4] and in [10] were 0.146 (inactive) and 0.1, respectively.
Turning to `COCCOC(=O)N1C(=O)[C@@]2(c3cc(C#Cc4ccc(OC)cc4)ccc31)[C@H](C(=O)Nc1nc3ccccc3s1)[C@H]1C(=O)O[C@H](c3ccccc3)[C@H](c3ccccc3)N1[C@@H]2c1ccc(O)cc1`, the z-score is -0.154 in [1]; -0.43 (inactive) in assay [2]; 0.529 (inactive) in assay [3]; 0.609 (inactive) in assay [5]; 0.735 (inactive) in assay [6]; 0.275 (inactive) in assay [7]. Besides, the results for the z-score in assay [8] and in assay [9] were -0.591 (inactive) and 0.85, respectively. Further, the composite z-score was 1.17 (inactive) in assay [4] and 0.012 in assay [10].
As for `O=C1O[C@@H](c2ccccc2)[C@@H](c2ccccc2)N2[C@@H](c3ccccc3OCCO)[C@]3(C(=O)Nc4ccc(C#CCCO)cc43)[C@@H](C(=O)N3CCCCCCC3)[C@H]12`, the z-score in assay [1] was 0.29; in assay [2] it was 0.355 (inactive); in assay [3], -1.91 (inactive); in [5], 1.26 (inactive); in [6], 0.753 (inactive); in [7], -0.291 (inactive). For the same compound, the z-score in [8] is 0.321 (inactive); in assay [9], -4.5. Also, the composite z-score is -0.452 (inactive) in assay [4] and 2.45 in assay [10].
